Test results published in PubChem BioAssay (NCI).
About 79,000 compounds went through this panel and 15% of them were active in at least one assay; those are over-represented in the sample as a whole. Values without a mark were called inactive. Active and inactive are the calls of the source. No stated cut-off is given here; in the data, active means growth inhibition above about 70%; inactive means the rest.

Assay: NCI Yeast Anticancer Drug Screen. Data for the mec2-1 strain (AID 157)
Conditions: S. cerevisiae mec2-1 strain, at 50.0 µM, hits give high values
Experimental: Growth inhibition of yeast strains with defined genetic alterations is measured as a screen for potential anti-cancer activity. Selected strains with alterations in DNA damage repair or cell cycle control were exposed to compounds and growth inhibition was measured relative to vehicle treated controls. The strain used in this assay is mec2-1

Compound | growth inhibition
NC(CC1=CS(=O)(=O)c2ccc(Cl)cc21)C(=O)O (stereo not given) | 19.3%
O=C(O)C(Br)Cc1cccc([N+](=O)[O-])c1 (stereo not given) | -9.35%
CC#CC(O)(C(=O)OC1CCC2CCC1N2C)C1CCCC1 (stereo not given) | -8.9%
FC(F)(F)C(Cl)=C(Cl)Cl | -38.5%
CC(=O)NC1CC(=O)N(c2ccccc2)C1=O (stereo not given) | 7.8%
O=C(O)C(CCc1ccccn1)c1ccccc1 (stereo not given) | -26.2%
Cc1ccc(C2(C)NC(=S)N(NC(N)=S)C2=S)cc1 (stereo not given) | 19.8%
CC1(C)OC(=O)C=C([O-])O1.CC1(C)OC(=O)C=C([O-])O1.O=c1c(O)c(-c2ccc([O-])cc2[O-])oc2cc(O)cc(O)c12.[Ti+4] | 9.05%
CC(C)=NNC(=O)COCC(=O)NN=C(C)C | -4.45%
COC(=O)CCc1ccc(C2CO2)cc1 (stereo not given) | 6.15%
O=[N+]([O-])c1ccc(/C=C(/c2ccc([N+](=O)[O-])o2)S(=O)(=O)C(Cl)(Cl)Cl)cc1 | 97.2% (active)
CCNc1ccc(N=Nc2ccc(-c3ccc(N=Nc4ccc(NCC)c5ccccc45)c(OC)c3)cc2OC)c2ccccc12 | 18.1%
CNCC(SC)c1ccc(O)c(O)c1 (stereo not given) | -14.8%
O=c1oc2ccccc2c2c1cnn2-c1ccccc1 | -4%
COC(=O)C(CCS(=O)(=O)CC(=O)C(=O)Nc1cccc(C(C)=O)c1)C(=O)OC | -15.1%
CC(c1ccccc1)N1OC1(c1ccccc1)c1ccccc1 (stereo not given) | 50.4%
C=C(Br)CNCC(=C)Br | 7.25%
COC(=O)c1ccccc1CC1Cc2c(C)ccc(C)c2C1=O (stereo not given) | 3.1%
COc1ccc(/C=C2\CCC(Cc3ccccc3)(CN(C)C)C2=O)cc1 (stereo not given) | -15.3%
CSC1(C)C(=O)Nc2cc([N+](=O)[O-])ccc21 (stereo not given) | -11.1%

Compound | growth inhibition
CCCN1CCc2c([nH]c3cc(OC)ccc23)C1C (stereo not given) | -4.15%
C=CCc1c(O)c2ccccc2[nH]c1=O | 15.6%
CN(C)C(=S)Oc1cc(Cl)c(Cl)cc1Cl | 95.6% (active)
CCOC(=O)C1=CN(C)C=C(Br)C1C#N (stereo not given) | 10.1%
COc1cc(C2=N/C(=C\C=C\c3ccccc3)C(=O)O2)cc(OC)c1OC | 16%
O=C(O)C1=C(C(=O)O)C2CCCC3C4CCCCC4N(N1)C23 (stereo not given) | -13.9%
Cc1nn(-c2ccccc2)c(SC(C)(C)C)c1C=NCCN=Cc1c(C)nn(-c2ccccc2)c1SC(C)(C)C | 15.3%
O=c1[nH]c(=O)n(C2OC(CO)C(O)C2O)cc1OCCCc1ccccc1 (stereo not given) | -1.8%
CCC=Nc1ccccc1CO | 8.5%
CCOC(=O)C(CCC(c1ccc(OC)cc1)c1ccc(OC)cc1)C(=O)OCC | -8.15%
C[N+](C)(C)CCOC(=O)c1ccccc1CCl | 8.35%
CN(C)Cc1ccccc1C=C(c1ccccc1)c1ccccc1 | 0.65%
CC1(C)C=CC=C(C(=O)O)C=C1 | -24%
N#C/C(=C\N1CC(=O)NC1=S)C(=O)c1ccc2ccccc2c1 | 15.6%
Cc1ccc2c(c1)-c1nc3nnnn3nc1C(C)(C)O2 | 6.8%
CC(=O)CC(=O)C1CCC(C(=O)CC(C)=O)CC1 (stereo not given) | 6.2%
CCc1cccc(C(=O)O)c1N | 5.75%
CCCCCCCCCCCCCCCCOc1ccc(Sc2ccc([N+](=O)[O-])cc2)cc1 | 4.2%
CC(=[N-])CC(C)=O.O=C(CC(=Nc1ccccc1)c1ccccc1)c1ccccc1.[Cu+] | -7.5%
Cc1ccc(C(=O)CC(C#N)c2ccccc2)cc1 (stereo not given) | 17.4%
